Source: PubChem BioAssay AID651871 (Sanford-Burnham Center for Chemical Genomics, 2012)
“And” between values parts separate entries of the source, which are not always exact repeats. Equal entries are not always repeated.

Tested on: H9c2
Assay: cardiomyocyte survival under oxidative or metabolic stress – cell-based, panel, H9c2 and HL-1, ATP luminescence, set 2, SAR follow-up (AID 651871);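 also: cells exposed to stressor for 2 h before ATP readout; reference of the scale not given here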
Details: H9c2/HL-1 cardiomyocytes, 2-deoxyglucose stress, with 2-deoxyglucose; run 10, at 79 µM (top of the series) unless noted

| SMILES | activity (protection/inhibition) |
| --- | --- |
| COc1ccc2c(c1OC)C(=O)N1c3ccccc3C(=O)N(Cc3cccc(Cl)c3Cl)C21 (stereo not drawn) | 76% and 73.8% and -3.2% |
| CCOC(=O)c1cccc(NC(=O)CNC(=O)c2cc(-c3cc(OC)c(OC)c(OC)c3)nc3ccccc23)c1 | 82.3% [run 10, at 39.5 µM] |
| COc1ccc2nc(-c3cc(OC)c(OC)c(OC)c3)cc(C(=O)NCC(=O)Nc3ccc(C(C)=O)cc3)c2c1 | 78.3% |
